# From PubChem BioAssay
# HepG2 tox – counter-screen for TGF-b inhibitors: cytotoxicity in HepG2 cells. AID 588856. Potency, µM (top dose mostly 46.1 µM), without a hit: top-dose activity change, negative = cytotoxicity, hits mostly cytotoxic. 410,000 compounds, 0.76% hits. HepG2 CAGA-GFP viability, ATP luminescence, 18 h
#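 CellTiter-Glo luminescence gave cytotoxicity after 18 hours at 37 degrees C. The cells were HepG2 CAGA-GFP in 1% FBS DMEM, stimulated with 500 pg/mL TGF-beta after compound addition. %Activity was normalised to no-cell wells (complete cell-killing) and DMSO (no toxicity), and curves were fitted and classified.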
# HT1080NT lethal – kills 2HG-producing HT-1080-NT fibrosarcoma cells | HT-1080-NT fibrosarcoma viability, CellTiter-Glo ATP luminescence, 48 h | Potency, µM (doses to about 46.1 µM), inactives show at the top dose activity, negative = less viability, hits mostly cytotoxic | 360,000 compounds, 1.6% hits | AID 686970;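 note: NT is the 2HG producing partner of a matched IDH1 knockdown line; 0% = DMSO-treated cells and -100% = media-only wells without cells; nearly all actives have a fitted effect of over 55% in size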
#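 Toxicity toward the 2HG-producing NT line was scored as %Activity, normalised to DMSO and no-cell wells, from CellTiter-Glo luminescence after 48 hours' treatment.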
# HT1080 IDH1KD tx – kills HT-1080 cells with IDH1 knockdown | HT-1080 IDH1 knockdown viability, ATP luminescence, 48 h | Potency, µM (doses to about 46.1 µM), inactives show at the highest dose activity, negative = toxicity, hits mostly cytotoxic | 360,000 compounds, 2% hits | AID 686971;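 note: 0% = DMSO wells and -100% = cell-free medium wells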
#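 Cytotoxicity counter-line: IDH1KD HT-1080, 48 h, CellTiter-Glo. Curves classed by r2, magnitude and activity.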
# KB-3-1 cytotox – KB-3-1 parental cell cytotoxicity; KB-3-1 viability, CellTiter-Glo ATP luminescence, 72 h; Potency, µM (highest dose often 46.1 µM), hits mostly cytotoxic; 400,000 compounds, 1.4% hits; AID 1347075; note: % is set by controls: 0 for no effect and ±100 for the full control effect; nearly all actives have a fitted effect of over 60% in size
#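 KB-3-1 parental drug-naive adenocarcinoma cells in DMEM/10% FBS, incubated 72 h at 37 C with pin-transferred compounds across a concentration series. Viability by CellTiter-Glo luminescence; concentration-response curves fitted after normalization.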
# TGFb inhibitor – TGF-b pathway inhibition | AID 588855 | Potency, µM (highest dose often 46.1 µM), without a hit: top-dose activity, negative = inhibition, actives largely listed as inhibitors | 410,000 compounds, 1.2% hits | HepG2 CAGA-GFP TGF-b/SMAD3 reporter, GFP fluorescence, 18 h; TGF-beta stimulated, 500 pg/mL final; note: % is set by controls: 0 for no effect and ±100 for the full control effect; nearly all actives have a fitted effect of over 65% in size
#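 Cell-based qHTS in HEPG2 carrying a CAGA-GFP Smad reporter; compounds added before 500 pg/mL final TGF-beta, 18 h incubation at 37 degrees C, GFP fluorescence quantified per cell by imaging cytometry.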
# KB-V1 cytotox – kills drug-selected multidrug resistant KB-V1 cells. KB-V1 MDR cells viability, CellTiter-Glo, 72 h. Potency, µM (series often up to 46.1 µM), most hits filed as cytotoxic. 400,000 compounds, 3.4% hits. AID 1347076; note: % is set by controls: 0 for no effect and ±100 for the full control effect; nearly all actives have a fitted effect of over 60% in size
#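 Potencies derive from concentration-effect curves fitted to normalized luminescence (CellTiter-Glo) of KB-V1 cells treated for 72 h at 37 degrees C in phenol-red-free DMEM containing 10% FBS.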
# * hit, by the source's call; i = inactive; u = inconclusive; x = not tested or not shown. In the library only some 6.6% were active in any assay of this set; here they are far more common. Calls come from the whole dose curve; as a rule, active = well fitted curve in the direction sought with a large enough effect; inconclusive = small, poorly fitted or top-dose-only effect, or another doubt; inactive = no such curve, though single readings can be large; an effect the other way counts as inactive or inconclusive. Potency is the fitted concentration of half-maximal effect.
SMILES,HepG2 tox,HT1080NT lethal,HT1080 IDH1KD tx,KB-3-1 cytotox,TGFb inhibitor,KB-V1 cytotox
CC1CCC(C(=O)NC(C(=O)OCC(=O)c2ccc(Br)cc2)C(C)C)CC1 (centres undefined),-27%,x,x,i,u,i
CC(C)(C)C1CCc2onc(C(=O)Nc3ccc4c(c3)OCO4)c2C1 (centres undefined),10%,u,13µM*,i,-3%,i
c1ccc(C2=Nn3c(nnc3-c3ccncc3)SC2)cc1,3%,3%,5%,i,10%,i
O=C(NC(=S)Nc1ccc(S(=O)(=O)Nc2nccs2)cc1)c1ccccc1,16µM*,2%,1%,i,-9%,i
CCCSc1ncc(Cl)c(C(=O)Nc2nc3ccc(C)cc3s2)n1,0%,x,x,x,x,x
COc1cccc(CNCc2cccc(OC)c2O)c1O,-32%,-1%,-7%,i,-28%,18µM*
COc1ccc(C(=O)Nc2ccc(Cl)c(S(=O)(=O)Nc3ccccc3OC)c2)cc1,-4%,-3%,u,u,u,2.3µM*
CCOC(=O)c1ccccc1NC(=O)CSc1ncc2c(n1)-c1ccccc1N(CC)S2(=O)=O,-4%,x,x,i,3%,i
CC(=O)Nc1nc(-c2ccc3c(c2)CCN3C(=O)C2CC2)c(C)s1,-12%,-27%,u,u,-2%,15µM*
CCCOC(=O)c1ccc(Oc2cn[nH]c2-c2ccc(O)cc2O)cc1,-48%,18µM*,-4%,u,u,i
Cc1ccccc1N1CCN(C(=O)C2CCC(=O)N(C3CCCC3)C2)CC1 (centres undefined),-7%,4%,9%,i,-7%,i
Cc1ccc2c(c1)c1c(n2CC(O)Cn2nc(C)c(Br)c2C)C(=O)CCC1 (centres undefined),-5%,-2%,-4%,i,31%,i
N#CC(C#N)=C1C=CC=CN1/C(=C\c1ccco1)C(=O)c1ccccc1,4µM*,u,u,u,2.2µM*,u
O=C(Nc1nnc(-c2ccncc2)s1)NC12CC3CC(CC(C3)C1)C2,x,x,x,i,x,i
Cc1ccc(C(=O)c2cn(Cc3cccc(C)c3)c3nc(C)ccc3c2=O)cc1,-39%,x,x,i,u,i
O=C(c1ccc2c(=O)n(CCc3ccccc3)c(=O)[nH]c2c1)N1CCN(C(=O)c2ccco2)CC1,x,10%,21%,x,x,x
CC(C)C[C@H](NC(=O)OC(C)(C)C)C(=O)N[C@@H](CO)[C@H](O)[C@@H]1C[C@@H]1C(=O)NC1CC1,1%,9%,12%,i,19%,i
CCc1ccc(OCC2c3cc(OC)c(OC)cc3CCN2C(=O)COc2ccccc2)cc1 (centres undefined),-7%,x,x,i,-20%,i
CC1CCC(C(=O)NC(C(=O)N2CCN(c3ccccn3)CC2)C(C)C)CC1 (centres undefined),0%,4%,u,i,-1%,3.3µM*
Cc1ccnc(NC(=S)N2CCN(C)CC2)c1,x,x,x,i,x,i
COc1cc(-c2nnc(-c3ccco3)o2)ccc1OCc1ccccc1,-10%,-17%,-27%,u,3%,4.1µM*
CN1C(=O)c2cccc3c(N(C)C)ccc(c23)C1=O,-16%,5%,2%,i,57%,12µM*
COc1cccc(/C=N/NC(=O)c2cc3c(OC)cccc3[nH]2)c1OC,-44%,4%,15%,i,u,u
O=C(c1cccnc1)N1N=C(c2cccs2)CC1c1ccc(F)cc1 (centres undefined),-14%,2%,4%,i,u,u
O=c1c(NCCc2ccc(Cl)cc2)nccn1-c1ccccc1,-13%,x,x,i,-30%,i
SMILES,HepG2 tox,HT1080NT lethal,HT1080 IDH1KD tx,KB-3-1 cytotox,TGFb inhibitor,KB-V1 cytotox
O=C(N/N=C/c1ccsc1)c1cc(-c2ccncc2)nc2ccccc12,9%,4.6µM*,u,2.6µM*,u,8.2µM*
Cc1ccc(NC(=O)c2ccc3nc[nH]c3c2)nc1,-6%,-14%,u,u,-2%,i
Cc1ccc2c(c1)c(C)c(C)n2CC(O)Cn1nc(C)c(Br)c1C (centres undefined),16µM*,16µM*,u,i,u,i
O=c1cc(CSc2nc(NCc3ccccc3)c3ccccc3n2)nc2ccc(Cl)cn12,10%,4%,4%,i,0%,2.3µM*
Cc1cc(=O)n(CC(=O)NC(C)c2ccccc2)c2c1c(C)nn2C (centres undefined),-24%,x,x,i,u,i
CCc1ccccc1NC(=O)CCNS(=O)(=O)c1ccc2c(c1)CCCC(=O)N2,-2%,x,x,i,19%,i
COCCCNC(=O)c1cccn2c(=O)c3cc4ccccc4cc3nc12,-18%,-8%,u,i,4%,4.1µM*
O=C(COc1ccccc1F)Nc1ccccc1OCc1cc(=O)n2ccccc2n1,4%,x,x,x,4%,x
Brc1ccc(Cn2c(-c3cncs3)nc3ccccc32)cc1,-23%,19%,0%,i,-4%,16µM*
Clc1cccc(Cl)c1Cn1cnc2c(NCc3ccco3)ncnc21,-21%,u,-16%,u,24%,3.5µM*
CCNc1cc(N2CCN(S(=O)(=O)c3ccc4c(c3)CCCC4)CC2)ccc1[N+](=O)[O-],-1%,5%,-5%,i,18%,1.5µM*
COc1ccc(OC)c(NC(=O)Cn2c(=O)n(Cc3ccco3)c(=O)c3cc(OC)c(OC)cc32)c1,1%,x,x,i,-1%,i
CC(C)=CCc1cc([C@@H]2COc3c(ccc4c3C=CC(C)(C)O4)C2)c(O)cc1O,16µM*,u,u,i,14µM*,i
O=C(c1ccc(-n2c(SCc3cc(F)ccc3F)nc3ccccc3c2=O)cc1)N1CCOCC1,-2%,-1%,-4%,u,1%,0.65µM*
COc1ccc(OCC(O)CNC(C)c2ccccc2)cc1 (centres undefined),-30%,-25%,-23%,i,-7%,i
COc1cccc(C(=O)Nc2cccc(-c3nc4ncccn4c3C)c2)c1,-2%,x,x,x,-2%,x
Cc1ccc(-c2nc3ccccc3o2)cc1NC(=S)NC(=O)/C=C/c1ccco1,-8%,u,u,13µM*,8%,u
Cc1c(C(=O)NCc2ccc3c(c2)OCCO3)sc(=O)n1Cc1ccc(C(=O)N(C)C)cc1,-1%,2%,-2%,u,-8%,u
Cc1c(C(=O)OC2CCCCC2)[nH]c2c1C(=O)CC(c1ccccc1Cl)C2 (centres undefined),-1%,x,x,4.1µM*,31%,u
CCN(CC)CCNC(=O)c1ccc2c(=O)n(C3CCCC3)c(=S)[nH]c2c1,-54%,u,20µM*,i,-15%,i
